Screening data (PubChem)
A selection: hits, their analogues and other compounds. The true share with any hit is near 3.7%.
PLK1 PBD inh – inhibitors of human PLK1 polo-box domain binding; P53350; Plk1 PBD binding of FITC phosphopeptide, fluorescence polarization; Potency, µM, hits mostly inhibitors; actives 2.8% (n = 360,000); AID 720504; further: series mostly up to about 57 µM; nearly all actives have a fitted effect of over 65% in size
Target sequence (P53350 whole entry, looked up, the tested form may be a part): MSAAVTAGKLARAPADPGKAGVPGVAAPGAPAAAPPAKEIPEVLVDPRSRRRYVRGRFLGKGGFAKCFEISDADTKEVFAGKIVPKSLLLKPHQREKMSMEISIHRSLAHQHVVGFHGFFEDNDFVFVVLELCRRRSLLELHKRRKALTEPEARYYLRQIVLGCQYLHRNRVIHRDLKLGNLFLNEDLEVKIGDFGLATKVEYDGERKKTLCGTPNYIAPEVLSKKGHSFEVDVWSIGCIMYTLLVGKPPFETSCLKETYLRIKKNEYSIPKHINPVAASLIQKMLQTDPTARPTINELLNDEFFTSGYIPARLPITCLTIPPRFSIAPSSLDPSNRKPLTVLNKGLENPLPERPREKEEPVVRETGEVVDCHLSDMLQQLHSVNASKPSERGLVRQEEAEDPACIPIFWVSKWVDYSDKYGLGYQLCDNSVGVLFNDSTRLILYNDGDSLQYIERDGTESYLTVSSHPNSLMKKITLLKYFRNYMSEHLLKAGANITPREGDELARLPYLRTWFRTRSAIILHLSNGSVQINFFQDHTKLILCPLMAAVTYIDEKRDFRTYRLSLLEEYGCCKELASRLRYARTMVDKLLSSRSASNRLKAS
TCR act – activators of T cell receptors; primary human leukocytes, anti-CD3, IL-2 HTRF, 48 h; 330,000 tested, under 10 active; Potency, µM (top dose mostly 9.22 µM), hits mostly activators
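Readout: HTRF IL-2, Eu-cryptate/d2 antibody pair, 320nm excitation, 665nm emission. Stimulus: a-CD3 beads, no co-stimulation. Cells: primary human leukocytes. Exposure: 48 hr with compound.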
PI5P4K alpha inh – PI5P4K alpha (human) kinase inhibition. P48426. PI5P4Kalpha enzyme, ADP-Glo luminescence, 60 min; hits give low values. max response, %. actives 1.2% (n = 330,000). AID 652105; active means max response of -50% or lower; inconclusive means between -30% and -50%; inactive means -30% or higher; further: value at the top dose of about 77 µM
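Luminescence from ADP-Glo served as readout of PI5P4Kalpha activity in a qHTS format. Reaction: enzyme, substrate, compound, ATP at 5 microM final, 60 min at RT.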
WRN helicase inh – blocks human WRN helicase; WRN helicase unwinding, fluorescent forked duplex, kinetic; actives 0.46% (n = 360,000); Q14191; Potency, µM (doses to about 114 µM), hits mostly inhibitors; further: nearly all actives have a fitted effect of over 55% in size
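Kinetic red-fluorescence monitoring (525/598 nm) tracks WRN helicase activity after 100 nM fluorophore-quencher forked duplex and 2 mM ATP are added to 20 nM enzyme pretreated 15 min at room temperature with compound.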
VDR inhibitor – blocks the human vitamin D receptor; actives 0.93% (n = 400,000); VDR-SRC2-3 peptide fluorescence polarization, 2 h; P11473; Potency, µM, most hits filed as inhibitors; AID 504847
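Compounds are added to VDR with labelled SRC2-3 coactivator peptide and held 2 h at room temperature. Inhibition of the VDR–peptide interaction is then read as a change in fluorescence polarization.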
FEN1 inhibitor – inhibitors of human flap endonuclease 1 | Recombinant FEN1 flap cleavage, fluorescence, 15 min | AID 588795 | Potency, µM (highest dose often 114 µM), hits mostly inhibitors | P39748 | actives 0.35% (n = 390,000); further: nearly all actives have a fitted effect of over 65% in size
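Concentration–response screening of FEN1 (10 nM): 15 min compound preincubation at room temperature, reaction started with 50 nM substrate and read at 0 and 15 min. Corrected, normalized data were fitted by a four-parameter Hill equation.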
Each line names hits and unclear results; the compound was inactive in the other large screens. Unless noted, the call rests on the fitted dose curve; in most records, active means well fitted curve in the direction sought with a large enough effect; inconclusive means small, poorly fitted or top-dose-only effect, or another doubt; inactive means no such curve, though single readings can be large; an effect the other way counts as inactive or inconclusive.

CCCCCc1c(O)nc(SCC(=O)NCC2CCCO2)[nH]c1=O (configuration not stated)	PLK1 PBD inh 27µM
CCCC1C(C#N)=C(N)Oc2n[nH]c(C(C)(C)C)c21 (configuration not stated)	PLK1 PBD inh 6.7µM, VDR inhibitor inconclusive
O=C(O)c1ccccc1C(=O)Nc1n[nH]c(=S)s1	PLK1 PBD inh 27µM, VDR inhibitor inconclusive (no result: PI5P4K alpha inh)
CCc1cccc(-n2c(=O)c3cccnc3n2CC(=O)NCc2ccccc2)c1	none (no result: PLK1 PBD inh, TCR act, PI5P4K alpha inh, WRN helicase inh)
COc1ccc(-c2csc(NNC3=NCCCCC3)n2)cc1	PLK1 PBD inh 6.7µM, PI5P4K alpha inh inconclusive, VDR inhibitor inconclusive
CC(=O)n1c2ccccc2c2nc(NC(C)C)sc21	PLK1 PBD inh 27µM, VDR inhibitor inconclusive
CCOc1ccc(-c2csc(NNC3=NCCCCC3)n2)cc1	PLK1 PBD inh 19µM, VDR inhibitor inconclusive
Cc1[nH][nH]c(=O)c1C(c1ccc(-c2cccc(Cl)c2)o1)c1c(C)[nH][nH]c1=O	PLK1 PBD inh 11.9µM, VDR inhibitor inconclusive
CN=C(c1ccco1)n1c(=S)nc(-c2ccco2)n(C)c1=S	PLK1 PBD inh 19µM, PI5P4K alpha inh -68, WRN helicase inh inconclusive, VDR inhibitor inconclusive
COc1ccc2nccc(/C=C/c3ccc(N(C)C)cc3)c2c1	none (no result: PLK1 PBD inh, TCR act, PI5P4K alpha inh, WRN helicase inh, VDR inhibitor)
Cc1cc(-c2nn3c(-c4ccccc4)nnc3s2)c2ccccc2n1	PLK1 PBD inh 12µM, VDR inhibitor inconclusive (no result: PI5P4K alpha inh)
O=c1cc(NCCc2ccccc2)c2ccccc2o1	PLK1 PBD inh 24µM
COc1ccc(C2CC(=O)c3cc(-c4nc(-c5cccc([N+](=O)[O-])c5)cs4)c(=O)n(-c4ccc(C)c(C)c4)c3C2)cc1 (configuration not stated)	none (no result: PLK1 PBD inh, TCR act, PI5P4K alpha inh, WRN helicase inh)
CC1CCCC(C)N1CCCNC(=O)C(=O)Nc1ccc2nc3n(c(=O)c2c1)CCCCC3 (configuration not stated)	PLK1 PBD inh 26.7µM
COc1cc(N(C)C)c(OC)cc1/C=C/c1ccnc2ccccc12	none (no result: PLK1 PBD inh, TCR act, PI5P4K alpha inh, WRN helicase inh, VDR inhibitor)
O=C(NC(=S)Nc1cccnc1Cl)c1ccc(Cl)cc1	none
O=S(=O)(Nc1ccc(Cl)c(C(F)(F)F)c1)c1cnc[nH]1	none
CN1C(c2ccc(F)cc2)=CS/C1=C(/C#N)c1nnc(N2CCOCC2)n1-c1ccccc1	none
CCc1nnc(NC(=O)CSCc2cc(=O)n3nc(C)sc3n2)s1	PLK1 PBD inh 3.36µM, PI5P4K alpha inh inconclusive, VDR inhibitor inconclusive
Cc1ccc(O)c(-c2n[nH]c3c2C(c2ccccc2F)N(Cc2ccco2)C3=O)c1 (configuration not stated)	none (no result: PLK1 PBD inh, TCR act, PI5P4K alpha inh, WRN helicase inh)
CCOC(=O)c1c(-c2ccccc2)csc1NC(=O)c1cc(-c2ccc(Cl)cc2)on1	VDR inhibitor inconclusive (no result: PLK1 PBD inh, TCR act, PI5P4K alpha inh, WRN helicase inh)
Cc1cc(C)cc(N2CCn3c2nc2c3c(=O)n(C/C=C/c3ccccc3)c(=O)n2C)c1	none (no result: PLK1 PBD inh, TCR act, PI5P4K alpha inh, WRN helicase inh)
COC(=O)CCCC(=O)N1CCCC(CCC(=O)NCc2ccc(F)c(F)c2)C1 (configuration not stated)	none
C=CCN1C(c2ccccc2)=CS/C1=C(/C#N)c1nnc(N2CCOCC2)n1-c1ccccc1	PLK1 PBD inh 21µM
COc1ccc2cc(C(=O)NCc3ccccc3)c(=Nc3ccc(C(=O)O)cc3)oc2c1	none
CC1=NN(c2ccc(C)cc2C)C(=O)C1C(c1ccccc1O)C1C(=O)N(c2ccc(C)cc2C)N=C1C (configuration not stated)	PLK1 PBD inh inconclusive, VDR inhibitor inconclusive
O=C(CSc1ccccc1)N1CCN(S(=O)(=O)c2ccccc2)CC1	PLK1 PBD inh 12µM
N[C@@H](C(=O)O)c1ccc(O)c(C(=O)O)c1	FEN1 inhibitor 50.1µM (no result: PLK1 PBD inh, TCR act, PI5P4K alpha inh, WRN helicase inh)
Nc1cccc(-c2cn3cccnc3n2)c1	PLK1 PBD inh 30µM
Cc1cc(C)cc(C(=O)NCC(=O)OCC(=O)N(C)c2ccccc2)c1	PLK1 PBD inh 24µM
N#Cc1c(C(F)(F)F)cc(C2CC2)nc1N1CCCC1	none
CSCCC1C(C#N)=C(N)Oc2n[nH]c(-c3cccs3)c21 (configuration not stated)	PI5P4K alpha inh -65
COc1ccc2cc1Oc1ccc(cc1)CC1c3cc(c(OC)cc3CCN1C)Oc1c(OC)c(OC)c(OC)c3c1C(C2)N(C)CC3 (configuration not stated)	VDR inhibitor 45µM (no result: PLK1 PBD inh, TCR act, PI5P4K alpha inh, WRN helicase inh, FEN1 inhibitor)
COCCN(C(=S)Nc1c(C)cccc1C)C(C)c1cccnc1 (configuration not stated)	none
CCCCn1c(O)c(N=NC(=O)c2ccco2)c2ccccc21	PLK1 PBD inh 19µM, VDR inhibitor 50µM
Clc1ccc(-c2csc3ncnc(Sc4nnnn4C4CC4)c23)cc1	none (no result: PLK1 PBD inh, TCR act, PI5P4K alpha inh, WRN helicase inh, VDR inhibitor)
O=S(=O)(NCCNCC=Cc1ccc(Br)cc1)c1cccc2cnccc12	none (no result: PLK1 PBD inh, TCR act, PI5P4K alpha inh, WRN helicase inh, VDR inhibitor)
Cn1c(N)c(C(=O)COC(=O)CC(NC(N)=O)c2ccc(Cl)cc2)c(=O)n(C)c1=O (configuration not stated)	none
O=c1c2ccccc2sn1-c1ccc(Cl)cc1Cl	PLK1 PBD inh 2.67µM, PI5P4K alpha inh -105.4 (no result: TCR act, VDR inhibitor, FEN1 inhibitor)
Cc1ccccc1N=Nc1ccc(O)c2ncccc12	none
CCC(NC(=O)CCl)c1ccc(C)cc1 (configuration not stated)	PLK1 PBD inh 30µM
Cc1sc(-n2c(C)ccc2C)c(C#N)c1C	PLK1 PBD inh 19µM, VDR inhibitor 79µM (no result: TCR act, PI5P4K alpha inh)
CCOc1ccc(N2C(=O)CC(NCc3ccc(S(N)(=O)=O)cc3)C2=O)cc1 (configuration not stated)	PLK1 PBD inh 11µM, VDR inhibitor inconclusive
O=C(COc1ccc(Cl)cc1Cl)NCCN1CCCCC1	none (no result: TCR act, VDR inhibitor, FEN1 inhibitor)
O=c1cc(NCCO)c2ccccc2o1	none
N#Cc1c(-c2ccc(F)cc2)cc(-c2cccnc2)nc1N	none
CCNS(=O)(=O)c1ccc(OCCNS(C)(=O)=O)cc1	none (no result: PI5P4K alpha inh)
CC1(C)N([O-])C2=C(c3ccccc3C2=O)[N+](=O)C1(C)C	PLK1 PBD inh 10.6µM, WRN helicase inh inconclusive, VDR inhibitor inconclusive
CN(C)c1ccc(/C=C/c2ccc3cc(F)ccc3n2)cc1	none (no result: PLK1 PBD inh, TCR act, PI5P4K alpha inh, WRN helicase inh, VDR inhibitor)
Cc1cccc(C)c1OCC(=O)N/N=C/c1cc2c(cc1[N+](=O)[O-])OCO2	none (no result: PI5P4K alpha inh)
N#CC1=C(SCC(=O)Nc2ccccc2)NC(=O)CC1c1ccco1 (configuration not stated)	none (no result: PI5P4K alpha inh)
CCOC(=O)c1c(C)oc2c1c(CN1CCN(C(=O)OCC)CC1)c(O)c1ccccc12	PLK1 PBD inh inconclusive, PI5P4K alpha inh -56, WRN helicase inh inconclusive, VDR inhibitor 50µM
Clc1ccc2c(SCC3CO3)c3ccccc3nc2c1 (configuration not stated)	WRN helicase inh inconclusive, VDR inhibitor 39.8µM
